Screening results as filed in PubChem.
Sampled rows, rich in hits. Any-hit rate of the full collection: about 1.3%.
AI-2 QS mod = Vibrio harveyi AI-2 quorum sensing modulators, primary screen, JMH597 strain, luminescence/OD600 ratio; activity change, % at 7.5 µM; Vibrio harveyi JMH597 AI-2 luminescence/OD600 ratio, 9 h; active compounds read low; strain lacks LuxN and CqsS sensors; 0 = neutral-control median; hit rate 0.4% among 300,000; in the data active = activity change below about -75%, passing the limit was not always enough; inconclusive = no clear call, values can overlap the other calls;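 note: luminescence divided by OD600 gain over 9 h not by final OD600 alone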
PGC1a acetyl inh = inhibitors of PGC1a acetylation signal, primary screen, cell-based, U2OS, AlphaScreen, inhibitor mode. inhibition, % at 15.6 µM. hit rate 0.17% among 350,000. AID 651687, 2012. AlphaScreen anti-acetyl-lysine; with virally co-expressed GCN5 acetyltransferase;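 active = every replicate shows inhibition of at least 40%; inconclusive = mean inhibition at least 40% but some replicate below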;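 note: 0% = neutral control wells and 100% = positive control wells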
C2C12 statin = suppressors of statin myotoxicity in C2C12 myotubes, primary screen, cell-based, single point, plate reader; AID 602340, 2012; C2C12 myotubes + simvastatin, ATP luminescence, 48 h; scaled: DMSO 0, geranylgeraniol control 100; rescue of ATP level, % at 7.49 µM; hit rate 0.78% among 330,000;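 active = mean ATP rescue above about 67%, or every replicate alone reaching that limit, limit read from the data, passing the limit was not always enough; inconclusive = no clear call, values can overlap the other calls; inactive = mean under the limit and some replicate under it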;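 note: myotubes were challenged with 10 µM simvastatin during compound exposure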
Rce1 inh = yeast Rce1p protease inhibitors, primary screen, biochemical, fluorescence, cell-free homogeneous; yeast membranes, quenched prenylated peptide cleavage fluorescence; calls only; hit rate 0.27% among 290,000; AID 2563, 2010;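 active = fall in fluorescence gain of 50% or more versus controls, with final raw signal at or below 3038400; inconclusive = same 50% fall but final raw signal above 3038400; inactive = fall in fluorescence gain under 50%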;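 note: plate controls were neutral control wells for no effect and wells lacking membranes for full effect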
Target sequence (Q03530 whole entry, looked up): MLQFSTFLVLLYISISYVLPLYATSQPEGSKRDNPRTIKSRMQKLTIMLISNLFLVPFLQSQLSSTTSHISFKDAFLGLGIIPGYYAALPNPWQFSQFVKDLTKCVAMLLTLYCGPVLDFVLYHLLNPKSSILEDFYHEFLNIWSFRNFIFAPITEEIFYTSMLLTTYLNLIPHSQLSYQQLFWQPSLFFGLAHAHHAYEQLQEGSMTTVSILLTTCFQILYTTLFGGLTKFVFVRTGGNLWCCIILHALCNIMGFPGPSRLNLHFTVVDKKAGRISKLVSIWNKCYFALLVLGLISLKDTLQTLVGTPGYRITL
HIF activator = HIF pathway transcriptional activators, primary screen, cell-based, U2OS HRE-luciferase, luminescence; U2OS HRE-luciferase reporter; normalized: DMSO 0%, desferrioxamine 100%; activation, % at 7.5 µM (by protocol); hit rate 0.32% among 300,000; AID 1910, 2009;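 active = mean activation of at least 10% of the iron chelator positive control signal, with at least half of replicates also reaching 10%; inconclusive = mean and replicate majority disagree about reaching 10%; inactive = mean and most replicates under 10%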
* = called active by the depositor; i = inactive; ? = inconclusive; · = not tested or not shown; + = active, no number.

SMILES | AI-2 QS mod | PGC1a acetyl inh | C2C12 statin | Rce1 inh | HIF activator
O=C1c2ccccc2NC(c2cccc(F)c2)N1Cc1ccccc1 (configuration not stated) | 16.9 | -18.8 | 8.6 | i | -1.3
CCc1ccc(-c2nn(-c3ccccc3)cc2C2SCC(=O)N2Cc2ccco2)cc1 (configuration not stated) | 8.5 | · | · | i | -0.1
c1ccc(C(c2ccccc2)N2CCN(Cc3nnnn3C3CCCC3)CC2)cc1 | 18.4 | 3.9 | 77.1* | i | 0.2
C[C@H](CO)N1C[C@H](C)[C@@H](CN(C)C(=O)C2CCOCC2)Oc2ncc(C3=CCCCC3)cc2C1=O | · | -7.1 | 23.1 | · | ·
COC(=O)C(CC#Cc1ccc2c(c1)[C@]1(C(=O)N2)[C@H](c2ccc(OCCO)cc2)N2[C@H](c3ccccc3)[C@H](c3ccccc3)OC(=O)[C@H]2[C@@H]1C(=O)N1CCc2cc(OC)c(OC)cc2C1)C(=O)OC | · | 4.6 | · | · | ·
O=C(NNC(=O)C(O)(c1ccccc1)c1ccccc1)C1CC1 | -11.0 | -8.5 | · | i | 31.1*
O=C(NNc1nc2cc3c(cc2s1)OCO3)c1cccc(F)c1 | -88.3* | -5.9 | -9.4 | i | 2.0
S=c1[nH]cc(-c2ccccc2)n1-c1ccccc1Cl | -3.6 | · | · | i | -0.2
COC(=O)c1sccc1NC(=O)CSc1nnnn1-c1ccccc1C | 18.8 | -2.3 | · | + | 0.0
C[C@H](CO)N1C[C@H](C)[C@@H](CN(C)C(=O)C2CC2)OCc2ccccc2-c2ccccc2C1=O | · | -8.5 | 10.5 | · | ·
CN(C)c1ccc(/C=C/C=C2/SC(=S)N(c3ccccc3)C2=O)cc1 | 16.9 | 5.1 | 69.8* | i | 0.0
CN1CCN(C(=O)C[C@@H]2CC[C@H](NC(=O)c3ccc4c(c3)OCO4)[C@@H](CO)O2)CC1 | · | 4.0 | -7.6 | · | ·
CN1CCN(C(=O)C[C@@H]2CC[C@@H]3[C@H](COC[C@H](O)CN3Cc3cccc(F)c3)O2)CC1 | · | 8.3 | -2.6 | · | ·
CCC(=O)N1CC(=O)N2[C@@H](CO)[C@@H](c3ccc(C#Cc4cccc(OC)c4)cc3)[C@@H]2C1 | · | -4.5 | · | · | ·
O=C(Oc1ccccc1)c1ccccc1 | · | 3.1 | 6.7 | · | ·
O=C(COc1ccc(F)cc1)N(Cc1cccc(Br)c1)C1CCS(=O)(=O)C1 (configuration not stated) | -0.6 | 21.9 | 11.4 | i | 0.5
COc1cccc(C#Cc2ccc([C@@H]3[C@@H](CO)N4C(=O)CN(C(C)=O)C[C@@H]34)cc2)c1 | · | -4.8 | · | · | ·
CCCC#Cc1cnc2c(c1)C(=O)N([C@@H](C)CO)C[C@H](C)[C@@H](CN(C)C(=O)C1CCCCC1)O2 | · | -4.5 | 10.9 | · | ·
O=C(NC[C@H]1[C@@H](c2ccccc2)[C@@H](CO)N1CC1CCCC1)c1cccnc1 | · | 0.7 | 15.0 | · | ·
Cc1cc(NC(=O)CN2C(=O)NC(C)(c3ccc(OC(F)F)cc3)C2=O)no1 (configuration not stated) | -74.2 | 8.5 | ? | i | -0.2
CC(=O)Nc1ccc(Cl)cc1C1COC(=O)C1=N (configuration not stated) | 0.3 | · | · | + | -0.2
COc1ccc2c(c1)cc(C(=O)N[C@@H](CCSC)C(=O)N1CCC(C(=O)O)CC1)n2C | 13.5 | -4.4 | -14.7 | + | -2.2
CCC(=O)NC(=S)Nc1cccc(C(C)=O)c1 | -61.7 | 0.0 | -14.5 | i | -0.3
CN(c1ccccc1C(=O)Nc1ccc2c(c1)OCCO2)S(C)(=O)=O | 5.1 | -3.1 | -0.1 | i | 0.0
C[C@@H]1CN([C@H](C)CO)C(=O)c2cc(-c3cncnc3)cnc2O[C@H]1CN(C)C(=O)c1cccc(F)c1 | · | 5.3 | -3.7 | · | ·
SMILES | AI-2 QS mod | PGC1a acetyl inh | C2C12 statin | Rce1 inh | HIF activator
CC(=O)c1ccc(-c2ccc(C(=O)N3CCN(c4ccc(F)cc4)CC3)o2)cc1 | 18.0 | -12.8 | 7.2 | i | 0.4
S=c1nc[nH]c2c1cnn2-c1ccccc1 | 14.1 | 5.2 | 9.5 | + | -6.4
O=C(CN(Cc1ccc(F)cc1)C(=O)CCC(=O)Nc1nccs1)NCC1CCCO1 (configuration not stated) | 20.1 | -14.9 | -6.8 | i | 30.8*
Cc1ccc(-c2[nH][nH]c(=O)c(=O)c2N=Nc2ccccc2)cc1 | 11.5 | 0.2 | 211.3* | i | -0.1
C[C@H](CO)N1C[C@H](C)[C@@H](CN(C)Cc2ccc(Cl)c(Cl)c2)Oc2ccc(NS(=O)(=O)c3cn(C)cn3)cc2CC1=O | · | -0.7 | 165.5* | · | ·
O=C(CSc1nc2c(sc3ccccc32)c(=O)n1Cc1ccco1)NCC1CCCO1 (configuration not stated) | 10.7 | -4.0 | 94.7* | i | -0.6
O=C(Nc1ccccc1)N1CCN(c2ccccn2)CC1 | 15.1 | -7.8 | 1.3 | i | 0.1
C[C@@H]1CN([C@@H](C)CO)C(=O)c2cccc(NC(=O)c3ccncc3)c2O[C@@H]1CN(C)S(C)(=O)=O | · | 9.4 | -42.0 | · | ·
CCCC(=O)NC(c1ccccc1Cl)c1ccc2cccnc2c1O (configuration not stated) | · | 22.8 | 2.8 | · | 71.3*
C[C@@H]1CN([C@@H](C)CO)C(=O)Cc2cc(NC(=O)CCCN(C)C)ccc2O[C@@H]1CN(C)S(=O)(=O)c1cccs1 | · | 0.8 | -7.7 | · | ·
O/N=C/c1cc(Br)ccc1OCc1ccccc1F | 9.4 | -10.5 | -10.3 | i | -1.6
COCC(=O)N1[C@@H](C#N)[C@@H](c2ccccc2C2=CCCCC2)[C@@H]1CO | · | -4.0 | · | · | ·
Cc1ccc(N2/C(=N/c3nc(C)cc(C)n3)NC(=O)CC2C(=O)O)cc1 (configuration not stated) | 0.4 | 1.3 | 1.0 | i | 0.0
COc1ccccc1OCCNC(=O)c1ccc(S(=O)(=O)N(C)C)cc1 | -5.7 | 5.0 | 19.4 | i | -0.3
COc1ccc(S(=O)(=O)NCc2ccccc2)cc1 | 12.3 | · | 2.0 | i | -0.4
CCCN1[C@H](C(=O)N(C)C)[C@@H](CO)[C@@H]2Cn3c(ccc(C4=CCCCC4)c3=O)[C@@H]21 | · | 11.1 | · | · | ·
Cc1cccc(NC(=O)c2cc(S(=O)(=O)N3CCCCC3)c[nH]2)c1C | -6.3 | -15.6 | 10.1 | + | 0.1
Cc1ccc(S(=O)(=O)N2CCOCC2)cc1C(=O)NC1CCCCC1 | 28.7 | -10.3 | 70.9* | i | -0.3
CCOC(=O)c1c(C)[nH]c(C(=O)OCc2ccccc2F)c1C | 18.2 | · | 3.5 | i | 10.6*
Oc1c(CN2CCCCC2)cc(Br)c2cccnc12 | -87.4* | 1.2 | 20.4 | i | ·
O=C(C1=C[C@@H](C2CC2)C[C@@H](OCCCCO)O1)N1CCN(Cc2ccc3c(c2)OCO3)CC1 | 15.7 | 2.6 | -6.7 | i | 40.0*
COc1cccc(CN2CCC(n3nccc3NC(=O)CCCc3ccccc3)CC2)c1 | -81.1* | 10.9 | -4.8 | i | -0.7
COc1ccc(S(=O)(=O)N(Cc2cccs2)C2CCCC2)cc1 | 25.8 | -41.5 | 106.0* | i | -0.6
Clc1ccccc1-c1nnc(-c2ccccc2Cl)o1 | 3.6 | 2.4 | -4.1 | i | 2.2
CCOC(=O)c1cnc(SC)nc1Oc1cccc(NS(=O)(=O)c2ccc(C)cc2)c1 | 16.0 | 6.6 | 90.3* | · | -0.4
